# TIM10 inh: growth inhibitors of TIM10 yeast strain; S. cerevisiae TIM10 strain growth, BacTiter-Glo luminescence, 24 h; inhibition, % at 10 µM; 330,000 tested, 1.4% active;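 active means inhibition of 40% or more at the single tested concentration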;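 further: wild-type TIM10 isogenic control strain grown at permissive 25 °C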
# Mot1-301 SUMO: SUMOylation pathway inhibition by Mot1-301 growth rescue. 320,000 tested, 1% active. S. cerevisiae Mot1-301 growth rescue, ATP luminescence, 38.5C; percent above DMSO median, 100 means doubled. growth rescue, % at 18.8 µM;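 active means every valid replicate shows activation above 250% relative to neutral control wells; inactive means the rest, any valid replicate at or below 250%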
# tim23-1 inh: growth inhibitors of tim23-1 mutant yeast | S. cerevisiae tim23-1 growth, BacTiter-Glo luminescence, 24 h | inhibition, % at 20 µM | 330,000 tested, 1.3% active;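 active means growth inhibition of the mutant yeast at or above 50%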;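 further: temperature-sensitive mutant grown at 25 °C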
# tim10-1 inh: inhibits growth of tim10-1 mutant yeast; S. cerevisiae tim10-1 ts strain growth, BacTiter-Glo, 24 h; AID 463190; inhibition, % at 20 µM; 330,000 tested, 2.2% active;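 active means inhibition of at least 40%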;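 further: mutant grown at 25 °C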
# PfHsp90 set2: reduces growth (ATP signal) of yeast expressing P. falciparum Hsp90; S. cerevisiae expressing PfHsp90, BacTiter-Glo ATP, 48 h; yeast lacking PDR1 and PDR3 efflux regulators; inhibition, % at 9.4 µM; 310,000 tested, 0.32% active;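 active means every replicate shows inhibition above about 80%, whatever the replicate mean, limit read from the data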
# tim10-1 conf: confirmation of tim10-1 mutant yeast growth inhibitors | shares compounds with tim10-1 inh | AID 463213 | inhibition, % at 20 µM | S. cerevisiae tim10-1 ts strain growth, BacTiter-Glo, 24 h | 7,400 tested, 56% active;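 active means inhibition of yeast growth at or above a set limit in either of two repeat tests at 20 µM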;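 further: tim10-1 mutant grown at permissive 25 °C to find synthetic lethal compounds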
# TIM10 conf: TIM10 yeast growth inhibition, confirmed. shares compounds with TIM10 inh. S. cerevisiae tim10 strain growth, BacTiter-Glo luminescence, 24 h. inhibition, % at 10 µM. 4,600 tested, 63% active;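 active means inhibition of yeast growth at or above a set limit in either of two replicates at 10 µM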; further: this counterscreen used the strain with wild-type TIM10
# tim23-1 conf: tim23-1 yeast growth inhibition, confirmed. shares compounds with tim23-1 inh. S. cerevisiae tim23-1 growth, BacTiter-Glo luminescence, 24 h. inhibition, % at 20 µM. 4,400 tested, 83% active;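 active means inhibition above about 39% in either of two replicate wells at 20 µM, limit read from the data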;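 further: temperature-sensitive tim23-1 mutant grown at 25 °C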
# A number is an active result; i = inactive; nt = not tested or not shown. Hits are enriched below; roughly 4.4% of the tested compounds scored in any of these assays.
SMILES,TIM10 inh,Mot1-301 SUMO,tim23-1 inh,tim10-1 inh,PfHsp90 set2,tim10-1 conf,tim23-1 conf,others
CCCCOC(=O)c1ccc(NC(=O)c2nn(C)cc2Br)cc1,48,i,55,52,nt,50,67,TIM10 conf=41
COc1ccc(NC(=O)c2ccco2)cc1NC(=O)c1ccc(Br)o1,76,i,55,44,i,i,74,TIM10 conf=61
COC(=O)c1ccc2c(c1O)C(=O)c1ccccc1C2=O,91,nt,77,80,i,75,82,TIM10 conf=91
Cc1cccc(NC(c2ccc(C)s2)c2ccc3ccc(C)nc3c2O)n1 (centres undefined),i,i,57,93,i,86,45,
CCCCCCCCC[n+]1cccc2c3ccccc3ccc21,i,i,i,i,i,nt,nt,
Cc1cc(N)n2ncc(-c3ccc(Cl)cc3)c2n1,i,i,71,53,i,41,21,
N/C(=N\OC(=O)c1cc(-c2ccccc2)nc2ccccc12)c1ccccn1,84,i,81,54,i,31,63,TIM10 conf=89
Cc1nn(CCCC(=O)Nc2ccccn2)c(C)c1[N+](=O)[O-],i,i,i,i,i,nt,nt,
O=C(CCC(=O)NC1CCCCC1)Nc1cccnc1,i,i,i,i,i,nt,nt,
CCc1ccc(NC(=O)C2C3CCC(O3)C2C(=O)O)cc1 (centres undefined),i,i,i,i,i,nt,nt,
COC(=O)C1=C(C)N(c2cccc(C)c2)C(=O)/C1=C\c1cccs1,i,i,i,i,i,nt,nt,
CC(=O)Nc1ccc(/C=C(\C#N)C(=O)NC2CCCCC2)cc1,49.5,i,65.8,46.0,i,48.0,61.6,TIM10 conf=55.9
Cc1cccc(CSc2nc3nc(C)cc(C)n3n2)c1,i,i,i,i,i,nt,nt,
Cc1ccc(S(=O)(=O)c2c(C)nn(C(C)(C)C)c2OC(=O)c2ccc(Br)o2)cc1,42,i,70,50,i,37,49,TIM10 conf=35
O=C(CN1CCN(C(=O)CNC(=O)c2ccc3c(c2)OCO3)CC1)Nc1ccc(F)cc1,i,i,i,i,i,nt,nt,
CCCN1C(=O)/C(=C/c2ccc(C)s2)SC1=Nc1ccc(OC)cc1,i,i,i,i,i,nt,nt,
O=[N+]([O-])c1cc(-c2nc(-c3ccncc3)no2)cc([N+](=O)[O-])c1,69,i,72,76,i,67,81,TIM10 conf=i
O=C(c1ccc2oc(CCc3ccccc3)nc2c1)N1CCC(O)CC1,i,i,i,i,i,nt,nt,
O=[N+]([O-])c1cccc(S(=O)(=O)/N=C(/Nc2ccccc2)c2ccccc2)c1,i,i,i,i,i,nt,nt,
O=c1nc(/C=C/c2ccc(O)c(O)c2)oc2ccccc12,nt,nt,nt,nt,i,nt,nt,
COc1ccc(-c2cc(-c3cc(OC)ccc3O)[nH]n2)cc1,51.3,i,59.1,44.4,nt,29.0,60.9,TIM10 conf=41.7
C/C(=N\Nc1nc2c(s1)CCCC2)c1ccc(Cl)cc1,50,i,58,61,i,47,63,TIM10 conf=i
CN(N=Nc1ccc([N+](=O)[O-])cc1)c1ccccc1,i,i,i,i,i,nt,nt,
CC(c1ccccc1)N1C(=O)/C(=C/c2ccncc2)SC1=S (centres undefined),62,i,73,66,i,61,i,TIM10 conf=73
CN1CCN(c2cc(N3CCN(C(=O)c4ccco4)CC3)c3c4c(onc24)-c2ccccc2C3=O)CC1,47.1,i,69.2,55.8,i,46.8,74.2,TIM10 conf=47.5
SMILES,TIM10 inh,Mot1-301 SUMO,tim23-1 inh,tim10-1 inh,PfHsp90 set2,tim10-1 conf,tim23-1 conf,others
O=C(NC(=S)NCCc1ccccc1)c1ccco1,48.1,i,55.9,42.2,i,i,48.3,TIM10 conf=i
CCCCCn1nc(C(=O)N(CC(C)C)c2c(N)n(CCCC)c(=O)[nH]c2=O)c2ccccc2c1=O,i,i,i,i,nt,nt,nt,
O=C(OCCOc1ccccc1F)c1cccc(S(=O)(=O)N2CCOCC2)c1,i,i,i,i,i,nt,nt,
CCCn1c(NC(=O)c2cccc(S(=O)(=O)N3CCCC3)c2)nc2ccccc21,i,i,50,41,i,i,58,
COc1ccc(S(=O)(=O)NCC(=O)N(CC(=O)NCc2ccco2)C2CCCC2)cc1,i,i,i,i,i,nt,nt,
CCCCn1c(N)c(N(CC(C)C)C(=O)C2=COCCO2)c(=O)[nH]c1=O,i,i,i,i,i,nt,nt,
Cc1cccc2c1N(CCOc1ccccc1Cl)C(=O)C2=O,i,i,56,51,i,i,i,
CC(=O)n1cc(N(C(=O)CCl)c2ccc(Cl)cc2)c2ccccc21,i,i,64,48,nt,46,41,
C=CCn1c(CSc2nc3ccccc3s2)nnc1SCC(=O)NCCN1CCOCC1,i,i,i,i,nt,nt,nt,
CCOc1cccc(NC(=O)/C(C#N)=C/c2cccnc2)c1,41.6,i,78.9,51.8,i,55.3,76.8,TIM10 conf=56.3
Cc1ccc(NC(=O)CCC(=O)c2cc(C)sc2C)nc1,i,i,i,i,nt,nt,nt,
COc1ccc(C2C3C=CCC(c4cccc(-c5ccc(C)cc5)c4)C3C(=O)N2Cc2ccccc2)cc1Cl (centres undefined),56,i,53,46,i,40,54,TIM10 conf=i
Cc1cc(-n2c(C)cc(C(=O)CSc3nncn3C)c2C)no1,i,i,i,i,i,nt,nt,
Cc1ccccc1CC(=O)N1CCN(S(=O)(=O)c2ccc(Cl)s2)CC1,i,i,i,i,nt,nt,nt,
N#C/C(=C\c1cccnc1)C(=O)Nc1ccc(S(N)(=O)=O)cc1,i,i,i,i,i,nt,nt,
CCCOCCc1nnc(N)s1,i,i,i,i,i,nt,nt,
Cc1ccc(S(=O)(=O)c2c(C)nn(C(C)(C)C)c2OC(=O)c2ccco2)cc1,i,i,64,47,i,32,46,
O=C(NCCN1C(=O)S/C(=C\c2ccc(Cl)cc2Cl)C1=O)C1=COCCO1,47,i,57,41,i,47,67,TIM10 conf=48
O=c1c2ccccc2nc(-c2ccc(Cl)c(Cl)c2)n1O,62,i,79,49,i,30,73,TIM10 conf=55
Cc1ccc(C2(C)NC(=O)N(CC(=O)N3c4ccccc4NC(=O)CC3C)C2=O)cc1 (centres undefined),i,i,i,i,i,nt,nt,
Cc1ccc(OCc2cc(C(=O)NCc3cnn(-c4cccc(F)c4)c3)no2)cn1,i,i,62,44,i,i,60,
C=CCn1c(N)c(C(=O)Nc2ccc(C)c(C)c2)c2nc3ccccc3nc21,i,i,i,i,i,nt,nt,
O=C(O)c1cccc(S(=O)(=O)N2CCN(c3ccccn3)CC2)c1,i,i,i,i,i,nt,nt,
O=C(CNC(=O)c1ccccc1F)Nc1ccc2c(c1)OCO2,i,i,i,i,i,nt,nt,
O=C(Nc1ccccc1)N1N=CCC1c1ccccc1 (centres undefined),i,nt,i,i,i,nt,nt,
O=C(Sc1cccc2cccnc12)c1ccc(F)cc1,55,nt,80,76,nt,67,71,TIM10 conf=58
Cc1cc(NC(=O)Cn2nc(C(=O)O)c3ccccc3c2=O)c([N+](=O)[O-])cc1C,i,i,i,i,i,nt,nt,
Cc1cc(/C=C(\C#N)C(=O)NC2CC2)c(C)[nH]1,i,i,i,i,i,nt,nt,

# Screening results from PubChem.
